“And” between values parts separate entries of the source, which are not always exact repeats. Equal values may be shown once. Some structures have more than one record in an assay (separate samples or runs), and their calls can disagree. The source made the active and inactive calls. The calls were made as follows: active = hit-call score of the fitted dose curve at least 0.9, where 1 is the maximum; inactive = score below 0.9.
The compounds below were run on CD40, CD40 (gene 958) (assay: BSK_SAg_CD40: BioMAP Diversity Plus: SAg Assay for CD40 Biomarker Activity (AID 2283088)). Settings: primary human HUVEC with PBMC; actives raise or lower the signal.
Method: BSK_SAg is a cell-based, multiplexed-readout assay that uses umbilical vein endothelium and peripheral blood mononuclear cells, a human vascular primary cell co-culture, with measurements taken at 24 hours after chemical dosing in a 96-well plate.BSK_SAg_CD40 is one of 10 assay component(s) measured or calculated from the BSK_SAg assay. It is designed to make measurements of enzyme-linked immunosorbent assay, a form of binding reporter, as detected with fluorescence intensity signals by Enzyme-linked immunosorbent assay technology.Data from the assay component BSK_SAg_CD40 was analyzed into 1 assay endpoint. This assay endpoint, BSK_SAg_CD40, was analyzed with bidirectional fitting relative to DMSO as the negative control and baseline of activity. Using a type of binding reporter, gain or loss-of-signal activity can be used to understand changes in the signaling as they relate to the gene CD40. Furthermore, this assay endpoint can be referred to as a primary readout, because this assay has produced multiple assay endpoints where this one serves a signaling function. To generalize the intended target to other relatable targets, this assay endpoint is annotated to the cytokine intended target family, where the subfamily is inflammatory factor.
The levels of cell surface (or secreted, indicated by the prefix "s") biomarker endpoints were measured by ELISA. Overt cytotoxicity to cells in confluent adherent cultures (all systems other than the BT system) was assessed by measuring total protein levels using sulforhodamine B (SRB) staining in parallel cultures at the time of biomarker measurements, indicated as SRB endpoints. For proliferation assays for adherent cell types, individual cell types are cultured at sub-confluence and relative cell numbers quantified by SRB staining at time points optimized for each system (48 h: 3C and CASM3C systems; 72 h: BT and HDF3CGF systems; 96 h: SAg system). SRB was performed by staining cells with 0.1% SRB after fixation with 10% TCA and reading wells at 560 nm.Viability and proliferation of PBMC (T cells) was quantified by Alamar Blue reduction for the SAg and BT systems. For PBMC viability (referred to as PBMC Cytotoxicity within the assay endpoint names), cells were plated (75,000/well in a 96-well plate) and then chemical samples added for 1 h before addition of activators, SEB and TSST-1 (20 ng/mL final concentration each). Cells were incubated for 90 h. Then, Alamar Blue (20 uL/well) (Invitrogen, Cat DAL1100) was added for 6 h, and the plates were read with a fluorescence microplate reader at 546/580 nm (excitation/emission). For PBMC proliferation, cells were plated and activated as above but incubated for only 16 h prior to addition of Alamar Blue. Plates were read after 6 h.

SMILES | outcome | AC50
O=C(O)c1nc(Cl)ccc1Cl | inactive | –
Oc1ccccc1-c1ccccc1 | inactive | –
CCOC(=O)C(Cl)Cc1cc(-n2nc(C)n(C(F)F)c2=O)c(F)cc1Cl (stereo not given) | inactive | –
Cc1ccc(-c2c(Cl)nc(C#N)n2S(=O)(=O)N(C)C)cc1 | – | 20 µM (active)
N#Cc1nn(-c2c(Cl)cc(C(F)(F)F)cc2Cl)c(N)c1S(=O)C(F)(F)F (stereo not given) | – | 28.1 µM (active)
C#CCOS(=O)OC1CCCCC1Oc1ccc(C(C)(C)C)cc1 (stereo not given) | – | 7.36 µM (active)
CON(C)C(=O)Nc1ccc(Cl)c(Cl)c1 | inactive | –
CCCCOC(=O)c1ccccc1C(=O)OCCCC | inactive | 15.4 µM (active)
CCON=C(CC)C1=C(O)CC(c2c(C)cc(C)cc2C)CC1=O (stereo not given) | inactive | –
CCOP(=S)(OCC)SCn1c(=O)oc2cc(Cl)ccc21 | inactive | –
OC(c1ccc(Cl)cc1)(c1cncnc1)c1ccccc1Cl (stereo not given) | – | 13.8 µM (active)
CCCC1COC(Cn2cncn2)(c2ccc(Cl)cc2Cl)O1 (stereo not given) | inactive | –
O=C(Nc1ccccc1)Nc1ccnc(Cl)c1 | inactive | –
CNC(=O)ON=CC(C)(C)SC | inactive | –
O=C(O)COc1nc(Cl)c(Cl)cc1Cl | inactive | –
CCCCC(CC)COC(=O)c1ccccc1C(=O)OCC(CC)CCCC (stereo not given) | inactive | –
CC(C)C1(C)N=C(c2nc3ccccc3cc2C(=O)O)NC1=O (stereo not given) | – | 1.33 µM (active)
COc1nc(C)nc(NC(=O)NS(=O)(=O)c2ccccc2Cl)n1 | inactive | –
CS/C(C)=N/OC(=O)N(C)SN(C)C(=O)O/N=C(\C)SC | – | 28.3 µM (active)

SMILES | outcome | AC50
CC(C)Oc1cc(-n2nc(C(C)(C)C)oc2=O)c(Cl)cc1Cl | – | 29.3 µM (active)
C=CCC1=C(C)C(OC(=O)C2C(C=C(C)C)C2(C)C)CC1=O (stereo not given) | – | 31.7 µM (active) [middle of 4 runs]
COc1nc(C)nc(NC(=O)NS(=O)(=O)c2ccccc2CCC(F)(F)F)n1 | inactive | –
Cc1c(F)c(F)c(COC(=O)C2C(/C=C(\Cl)C(F)(F)F)C2(C)C)c(F)c1F (stereo not given) | – | 32.5 µM (active)
CCc1nn(C)c(C(=O)NCc2ccc(C(C)(C)C)cc2)c1Cl | – | 7.68 µM (active)
CCCCNC(=O)OCC#CI | – | 18.7 µM (active) and 22.5 µM (active)
COC(=O)C(C)Oc1ccc(Oc2ccc(Cl)cc2Cl)cc1 (stereo not given) | inactive | 13.6 µM (active)
CCCCNC(=O)n1c(NC(=O)OC)nc2ccccc21 | inactive | –
CC1=C(C(=O)Nc2ccccc2)SCCO1 | inactive | –
COP(=S)(OC)Oc1nc(Cl)c(Cl)cc1Cl | inactive | –
CCCN(CCC)c1c([N+](=O)[O-])cc(S(N)(=O)=O)cc1[N+](=O)[O-] | – | 35.8 µM (active) [middle of 4 runs]
CCNc1nc(Cl)nc(NCC)n1 | inactive | –
COC(=O)C=C(C)OP(=O)(OC)OC | inactive | –
COc1cnc(OC)n2nc(NS(=O)(=O)c3c(OCC(F)F)cccc3C(F)(F)F)nc12 | inactive | –
CCOC(=O)CC(SP(=S)(OC)OC)C(=O)OCC (stereo not given) | inactive | –
CCOc1cc(Oc2ccc(C(F)(F)F)cc2Cl)ccc1[N+](=O)[O-] | inactive | –
CNC(=S)S | inactive | –
COC(=O)N(OC)c1ccccc1COc1ccn(-c2ccc(Cl)cc2)n1 | – | 15 µM (active)
COc1nc(NC(C)C)nc(NC(C)C)n1 | inactive | –

— PubChem BioAssay (EPA / NIEHS)
